Test results from PubChem BioAssay (NCI).
This is part of a sample that, as a whole, favours compounds with a hit. Of some 79,000 tested, about 15% had one in any assay. Values without a mark were called inactive. Calls of active or inactive are those of the source. Rule as the data show it: active = growth inhibition above about 70%; inactive = the rest.

What was measured:
[1] = NCI Yeast Anticancer Drug Screen. Data for the rad50 strain (AID 155);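 also: 0% = growth of vehicle-only cultures of the same strain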; details: S. cerevisiae rad50 strain growth inhibition, stronger effect = higher value
Procedure, shortened: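 Cells are treated with compound, grown, and their growth is then scored against vehicle-only cultures of the same repair-deficient yeast strain.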

[2] = NCI Yeast Anticancer Drug Screen. Data for the mec2-1 strain (AID 157); details: S. cerevisiae mec2-1 strain, stronger effect = higher value
Procedure, shortened: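 Yeast mec2-1 mutant treated with compound. Readout: growth inhibition vs vehicle controls.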

[3] = NCI Yeast Anticancer Drug Screen. Data for the sgs1 mgt1 strain (AID 161);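 also: 0% = growth of cultures given vehicle only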; details: S. cerevisiae sgs1 mgt1 strain, stronger effect = higher value
Procedure, shortened: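 Inhibition of yeast growth, normalised to vehicle-treated controls, is reported for a strain bearing genetic alterations in DNA damage repair.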

[4] = NCI Yeast Anticancer Drug Screen. Data for the cln2 rad14 strain (AID 165);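 also: 0% = growth equal to vehicle treated cultures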; details: S. cerevisiae cln2 rad14 strain, stronger effect = higher value
Procedure, shortened: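 cln2 rad14 yeast strain; compound exposure; growth inhibition read vs vehicle controls.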

[5] = NCI Yeast Anticancer Drug Screen. Data for the bub3 strain (AID 167); details: S. cerevisiae bub3 mutant strain, stronger effect = higher value
Procedure, shortened: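 Part of a panel of yeast mutants defective in DNA damage repair or cell cycle regulation. Each strain is grown with compound, and inhibition is calculated relative to solvent-treated cultures.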

[6] = NCI Yeast Anticancer Drug Screen. Data for the mlh1 rad18 strain (AID 175); details: S. cerevisiae mlh1 rad18 strain growth inhibition, stronger effect = higher value
Procedure, shortened: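 Yeast w/ defined DNA-repair lesions; compound exposure; growth vs vehicle controls → % inhibition.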

[7] = at 5.0 µM (retest, dose inferred, filed as 0.5)
[8] = at 50.0 µM (retest, dose inferred, filed as 5.0)

| Compound | growth inhibition [1, 7] | growth inhibition [1, 8] | growth inhibition ([1]; at 50.0 µM) | growth inhibition [2, 7] | growth inhibition [2, 8] | growth inhibition ([2]; at 50.0 µM) | growth inhibition [3, 7] | growth inhibition [3, 8] | growth inhibition ([3]; at 50.0 µM) | growth inhibition [4, 7] | growth inhibition [4, 8] | growth inhibition ([4]; at 50.0 µM) | growth inhibition [5, 7] | growth inhibition [5, 8] | growth inhibition ([5]; at 50.0 µM) | growth inhibition [6, 7] | growth inhibition [6, 8] | growth inhibition ([6]; at 50.0 µM) |
| --- | --- | --- | --- | --- | --- | --- | --- | --- | --- | --- | --- | --- | --- | --- | --- | --- | --- | --- |
| Oc1c(Cl)cc(Cl)cc1Cl | -1% | 94% (active) | 86.5% (active) | -6% | 67% | 78% (active) | -1% | 64% | 94.8% (active) | -8% | 55% | 54.9% | -13% | 90% (active) | 78.5% (active) | -5% | 94% (active) | 95.8% (active) |
| CCC[CH2][Sn]([Cl])([Cl])[CH2]CCC | 96% (active) | 98% (active) | 99.5% (active) | 98% (active) | 98% (active) | 99.3% (active) | 96% (active) | 96% (active) | 99.2% (active) | 98% (active) | 98% (active) | 98.7% (active) | 98% (active) | 98% (active) | 99.5% (active) | 98% (active) | 97% (active) | 98.8% (active) |
| Cc1nc2c(Br)cc(Br)cc2c(=O)n1-c1ccccc1N | 19% | 22% | 63% | 15% | 17% | 9.45% | 13% | 24% | 63.8% | 18% | 37% | 19.4% | 3% | 4% | 70.2% (active) | 37% | 34% | 46.2% |
| O=[N+]([O-])c1c(Cl)sc(Cl)c1[N+](=O)[O-] | 99% (active) | 99% (active) | 99.7% (active) | 100% (active) | 100% (active) | 99.7% (active) | 99% (active) | 99% (active) | 99.5% (active) | 99% (active) | 99% (active) | 99.8% (active) | 100% (active) | 100% (active) | 99.7% (active) | 99% (active) | 99% (active) | 99.7% (active) |
| O=[N+]([O-])c1cc([N+](=O)[O-])c(Cl)cc1F | 99% (active) | 99% (active) | 81% (active) | 99% (active) | 99% (active) | 59.7% | 99% (active) | 99% (active) | 78.2% (active) | 98% (active) | 99% (active) | -3.25% | 99% (active) | 99% (active) | 87.5% (active) | 99% (active) | 99% (active) | 98.6% (active) |
| O=C(C1C(c2ccccc2)N1C(c1ccccc1)c1ccccc1)C1C(c2ccccc2)N1C(c1ccccc1)c1ccccc1 (configuration not stated) | -3% | 50% | 72.7% (active) | 23% | 42% | 54% | -3% | 77% (active) | 58% | -17% | 6% | 24% | -14% | 56% | 63.9% | 7% | 80% (active) | 90.2% (active) |
| COC12C(COC(C)=O)C3=C(C(=O)C(C)=C(N4CCCCC4)C3=O)N1CC1NC12 (configuration not stated) | 93% (active) | 97% (active) | 89.5% (active) | 96% (active) | 95% (active) | 91.7% (active) | 79% (active) | 97% (active) | 90.5% (active) | 93% (active) | 97% (active) | 86.6% (active) | 67% | 96% (active) | 88% (active) | 98% (active) | 97% (active) | 90% (active) |
| COc1ccc2c3c(c4cc(OC)c(OC)cc4c2c1)C[C@H]1CCCCN1C3 | 99% (active) | 99% (active) | 92.6% (active) | 99% (active) | 100% (active) | 94.2% (active) | 99% (active) | 99% (active) | 93.8% (active) | 99% (active) | 99% (active) | 92.5% (active) | 99% (active) | 99% (active) | 93.2% (active) | 99% (active) | 99% (active) | 93% (active) |
| O=P1(NCCCl)OC(c2ccccc2)=CCN1CCCl (configuration not stated) | -1% | -1% | 97.9% (active) | -5% | 6% | 94.1% (active) | 1% | -1% | 99% (active) | -2% | 5% | 96% (active) | -2% | -1% | 89.6% (active) | -3% | 1% | 98.8% (active) |
| Nc1nc(N)c(-c2ccc(Cl)c(Cl)c2)c(CCc2ccc(CNC(=O)Nc3ccc(S(=O)(=O)F)cc3)cc2)n1 | 4% | 28% | 56.8% | 0% | 19% | 34% | -4% | 35% | 79.8% (active) | 1% | 40% | 25.8% | -1% | 25% | 25% | 4% | 82% (active) | 84.7% (active) |
| [Ni+2].[SH2+]C([SH2+])=Nc1ccccc1.[SH2+]C([SH2+])=Nc1ccccc1.c1ccc(C[P+](c2ccccc2)(c2ccccc2)c2ccccc2)cc1 | 14% | 91% (active) | 97.9% (active) | 26% | 88% (active) | 98% (active) | 21% | 91% (active) | 97.8% (active) | -6% | 87% (active) | 90.8% (active) | 8% | 85% (active) | 95.3% (active) | 40% | 98% (active) | 98.5% (active) |
| FC(F)(F)c1cccc(CCl)c1 | -1% | 3% | 24.8% | 0% | 1% | -5.7% | -1% | 1% | -17.4% | -5% | -6% | -20.2% | -3% | 7% | -8.25% | -2% | 4% | 38.5% |
| c1ccc2c(c1)CCc1c-2[nH]c2ccccc12 | -67% | 79% (active) | 72.2% (active) | -8% | 77% (active) | 36.4% | -9% | 90% (active) | 71.7% (active) | -60% | 65% | 51.8% | -48% | 87% (active) | 89.8% (active) | -43% | 83% (active) | 83.2% (active) |
| COc1c(Br)cc(/C=C(/C)[N+](=O)[O-])cc1Br | 23% | 66% | 91.3% (active) | 12% | 57% | 92.5% (active) | 43% | 74% (active) | 31.8% | 29% | 61% | 71.2% (active) | 46% | 79% (active) | 91.8% (active) | 13% | 59% | 82.3% (active) |
| C[CH2][Pb]([CH2]C)([CH2]C)[n]1cnc2ccccc21 | 4% | 87% (active) | 66% | 2% | 98% (active) | 74% (active) | 5% | 97% (active) | 82.2% (active) | -3% | 62% | 41.8% | 2% | 97% (active) | 80.3% (active) | 4% | 98% (active) | 79% (active) |
| O=S(=O)(c1ccccc1)N1C2C3CCC(CC3)C21 (configuration not stated) | -1% | -4% | 1.2% | -11% | -16% | 2.75% | -3% | -32% | 23% | -1% | 3% | 7.65% | 14% | 96% (active) | 76.6% (active) | -13% | -5% | 1.5% |
| CCC(C)(C)c1ccc(OP(=S)(S)Oc2ccc(C(C)(C)CC)cc2)cc1 | -1% | 92% (active) | 88.5% (active) | 3% | 96% (active) | 68.7% | -7% | 95% (active) | 94.9% (active) | 4% | 90% (active) | 90.7% (active) | -1% | 94% (active) | 31.5% | -4% | 95% (active) | 90.5% (active) |
| CCC[CH2][Sn]1([CH2]CCC)[O]C(=O)c2cccnc2[O]1 | 34% | 94% (active) | 85.3% (active) | 31% | 97% (active) | 85.5% (active) | 42% | 97% (active) | 85.3% (active) | 22% | 93% (active) | 78.4% (active) | 47% | 97% (active) | 87.7% (active) | 51% | 97% (active) | 84.5% (active) |
| C[As](C)SCCC(CCCCC(=O)O)S[As](C)C (configuration not stated) | 27% | 38% | 66.2% | 27% | 32% | 47% | 2% | -69% | 78.3% (active) | 5% | -52% | 37.4% | 2% | -42% | 76.5% (active) | 39% | 65% | 25.4% |
